Laboratory results reported in PubChem BioAssay (Tox21).
Records with an inconclusive call do not appear. Active and inactive are the calls of the source. Unless noted, the call rests on the fitted dose curve; in most records, active means well fitted curve in the direction sought with a large enough effect in the repeat runs; inconclusive means weak or mixed curves; inactive means no such curve, though single readings can be large; an effect the other way counts as inactive or inconclusive.

Legend:
[1] = qHTS assay to identify small molecule antagonists of the retinoid-related orphan receptor gamma (ROR-gamma) signaling pathway - cell viability counter screen (AID 1159520); further: nearly all actives have a fitted effect of over 50% in size; further: potency means the concentration at half of the fitted maximal effect
Outline: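 Tet-on ROR gamma CHO cells (1,000/well) were plated 4 hr, given compounds in DMSO for 2 hr at 37 C, then induced with 1 uM final doxycycline for 16 hr. Viability was read as ATP by CellTiter-Glo luminescence after 30 min.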

[2] = molecular target: Nuclear receptor ROR-gamma (Homo sapiens) (UniProt P51449); test: qHTS assay to identify small molecule antagonists of the retinoid-related orphan receptor gamma (ROR-gamma) signaling pathway (AID 1159521; further: nearly all actives have a fitted effect of over 50% in size; further: potency means the concentration at half of the fitted maximal effect)
Outline: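 Screening format: cell-based luciferase reporter in CHO cells with doxycycline-inducible RORγ. Compound pre-exposure lasts 2 h, doxycycline is 1 uM final, induction runs 16 h at 37 C, and ONE-Glo luminescence is read.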

[3] = qHTS assay to identify small molecule agonists of the AP-1 signaling pathway - cell viability counter screen (AID 1159525; calls by dose curve; further: nearly all actives have a fitted effect of over 55% in size; further: potency means the concentration at half of the fitted maximal effect)
Outline: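 ME-180 AP-1-bla, 2500 cells/well, Opti-MEM + 0.5% dialyzed FBS; overnight 37 °C; cpd 15-pt titration, 5 h 37 °C; CellTiter-Glo 30 min RT; luminescence read; normalised to TOAB and DMSO controls.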

[4] = qHTS assay to identify small molecule agonists of the AP-1 signaling pathway (AID 1159526; calls by dose curve; further: potency means the concentration at half of the fitted maximal effect)
[5] = molecular target: Retinoic acid receptor RXR-alpha (Homo sapiens) (UniProt P19793); test: qHTS assay to identify small molecule agonists of the RXR signaling pathway (AID 1159527; calls by dose curve; further: nearly all actives have a fitted effect of over 35% in size)
Outline: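 Fluorescence ratio readout (460 vs 530 nm) from GeneBLAzer RXR-alpha HEK 293T cells after 16 hr compound treatment; cells seeded 5 hr beforehand in low-serum, charcoal-stripped medium.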

[6] = qHTS assay to identify small molecule agonists of the farnesoid-X-receptor (FXR) signaling pathway - cell viability counter screen (AID 743218); further: nearly all actives have a fitted effect of over 45% in size; further: potency means the concentration at half of the fitted maximal effect
Outline: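 Cytotoxicity counter-screen run in parallel, same wells: FXR-UAS-bla HEK 293T cells dosed 16 h at 37 C, viability read by CellTiter-Glo luminescence after 30 min at room temperature.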

[7] = qHTS assay to identify small molecule antagonists of the farnesoid-X-receptor (FXR) signaling pathway - cell viability counter screen (AID 743221; active means well fitted cell-killing curve with a large enough effect in the repeat runs, not every such curve was filed as active; further: nearly all actives have a fitted effect of over 50% in size; further: potency means the concentration at half of the fitted maximal effect)
Outline: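 Compound effects on cell number were measured as CellTiter-Glo luminescence in HEK 293T cells expressing FXR-UAS-bla, after 16 h at 37 C with 50 uM CDCA (final).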

[8] = qHTS assay to identify small molecule agonists of the vitamin D receptor (VDR) signaling pathway - cell viability counter screen (AID 743224); further: nearly all actives have a fitted effect of over 50% in size; further: potency means the concentration at half of the fitted maximal effect
Outline: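 Viability is measured in the same wells as the VDR-bla reporter assay: after 16 h compound treatment and 2 h substrate loading, CellTiter-Glo is added and luminescence read 30 min later.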

[9] = qHTS assay to identify small molecule agonists of the endoplasmic reticulum stress response signaling pathway - cell viability counter screen (AID 1159517; calls by dose curve; further: nearly all actives have a fitted effect of over 50% in size; further: potency means the concentration at half of the fitted maximal effect)
Outline: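 Luminescence readout: CellTiter-Glo, 30 min RT, same wells as the ESRE-bla reporter read. HeLa ESRE-bla, 1,500 cells/well, o/n 37 C; cpd 5 hr 37 C/5% CO2.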

[10] = qHTS assay to identify small molecule agonists of the peroxisome proliferator-activated receptor delta (PPARd) signaling pathway - cell viability counter screen (AID 743211); further: potency means the concentration at half of the fitted maximal effect; nearly all actives have a fitted effect of over 55% in size
Outline: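 Following 5 h plating at 37 C and 5% CO2, PPARd UAS-bla HEK293H cells took up test compounds for 17 h. Viability was quantified by luminescence 30 min after CellTiter-Glo addition at room temperature.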

[11] = qHTS assay to identify small molecule antagonists of the peroxisome proliferator-activated receptor delta (PPARd) signaling pathway - cell viability counter screen (AID 743213); further: nearly all actives have a fitted effect of over 50% in size; further: potency means the concentration at half of the fitted maximal effect
Outline: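 HEK293H PPARd UAS-bla cells, 5 h pre-incubation, compound + L165041 300 nM final, 17 h 37 C; B/G FRET substrate 2 h RT; then CellTiter-Glo 30 min RT, luminescence.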

[12] = molecular target: Peroxisome proliferator-activated receptor delta (Homo sapiens) (UniProt Q03181); test: qHTS assay to identify small molecule antagonists of the peroxisome proliferator-activated receptor delta (PPARd) signaling pathway (AID 743215; active means well fitted inhibition curve with a large enough effect in the signal ratio in the repeat runs, not every such curve was filed as active; the % refers to the signal ratio;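 further: cells stimulated with agonist L165041 at 300 nM final during compound exposure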; further: potency means the concentration at half of the fitted maximal effect)
Outline: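 Inhibition of L165041-driven (300 nM final) PPARd signaling is scored in HEK293H UAS-bla cells. Exposure lasts 17 h at 37 C; beta-lactamase activity is then read by FRET substrate fluorescence after 2 h at room temperature.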

[13] = molecular target: Peroxisome proliferator-activated receptor delta (Homo sapiens) (UniProt Q03181); test: qHTS assay to identify small molecule agonists of the peroxisome proliferator-activated receptor delta (PPARd) signaling pathway (AID 743212; calls by dose curve)
Outline: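 GeneBLAzer PPARd UAS-bla HEK293H cells (beta-lactamase reporter under UAS control), plated and rested 5 h at 37 C, then exposed to compounds in DMSO at 37 C; LiveBLAzer B/G FRET substrate added, 2 h room temperature, fluorescence read.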

[14] = molecular target: Bile acid receptor (Homo sapiens) (UniProt Q96RI1); test: qHTS assay to identify small molecule agonists of the farnesoid-X-receptor (FXR) signaling pathway (AID 743220; active means well fitted activation curve with a large enough effect in the signal ratio in the repeat runs, not every such curve was filed as active; the % refers to the signal ratio)
Outline: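 Beta-lactamase reporter under UAS control in GeneBLAzer FXR HEK 293T cells (5000/well) measured with LiveBLAzer FRET substrate after 2 h at room temperature. Compound exposure lasted 16 h at 37C.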

[15] = molecular target: Vitamin D3 receptor (Homo sapiens) (UniProt P11473); test: qHTS assay to identify small molecule agonists of the vitamin D receptor (VDR) signaling pathway (AID 743222; calls by dose curve)
Outline: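 Quantitative HTS agonist-mode screen: compounds in DMSO were pin-transferred onto VDR-bla cells and incubated 16 h at 37C, 5% CO2. Reporter activity was detected with LiveBLAzer B/G FRET substrate after 2 h at room temperature.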

[16] = qHTS assay to identify small molecule antagonists of the vitamin D receptor (VDR) signaling pathway - cell viability counter screen (AID 743225); further: nearly all actives have a fitted effect of over 50% in size; further: potency means the concentration at half of the fitted maximal effect
Outline: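 In this counter screen, VDR-bla HEK 293T cells receive test compound plus 3 nM final calcitriol for 16 h at 37C. Room-temperature steps of 2 h with the beta-lactamase substrate, then 30 min with CellTiter-Glo, precede the luminescence read.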

[17] = molecular target: Vitamin D3 receptor (Homo sapiens) (UniProt P11473); test: qHTS assay to identify small molecule antagonists of the vitamin D receptor (VDR) signaling pathway (AID 743223; active means well fitted inhibition curve with a large enough effect in the signal ratio in the repeat runs, not every such curve was filed as active; the % refers to the signal ratio)
Outline: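 Beta-lactamase activity in VDR-bla cells is measured by FRET substrate fluorescence (2 h, room temperature) after cells spend 16 h at 37C with test compound and 3 nM final 1alpha,25-dihydroxyvitamin D3.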

Measured: Potency

Chain of Peroxisome proliferator-activated receptor delta (Homo sapiens) (Q03181 whole entry, looked up): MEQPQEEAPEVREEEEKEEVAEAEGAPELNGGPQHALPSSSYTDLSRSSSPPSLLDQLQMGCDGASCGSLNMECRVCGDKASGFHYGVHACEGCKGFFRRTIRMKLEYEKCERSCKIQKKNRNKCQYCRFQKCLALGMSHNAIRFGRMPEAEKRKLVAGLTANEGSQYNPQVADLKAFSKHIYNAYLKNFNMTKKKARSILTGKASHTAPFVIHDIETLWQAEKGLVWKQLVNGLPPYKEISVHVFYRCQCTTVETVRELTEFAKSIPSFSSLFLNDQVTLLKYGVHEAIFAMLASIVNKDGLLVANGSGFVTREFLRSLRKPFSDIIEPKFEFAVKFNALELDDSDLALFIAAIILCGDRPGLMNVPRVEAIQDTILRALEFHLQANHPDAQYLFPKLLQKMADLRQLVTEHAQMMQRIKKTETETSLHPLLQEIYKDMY
Chain of Retinoic acid receptor RXR-alpha (Homo sapiens) (P19793 whole entry, looked up): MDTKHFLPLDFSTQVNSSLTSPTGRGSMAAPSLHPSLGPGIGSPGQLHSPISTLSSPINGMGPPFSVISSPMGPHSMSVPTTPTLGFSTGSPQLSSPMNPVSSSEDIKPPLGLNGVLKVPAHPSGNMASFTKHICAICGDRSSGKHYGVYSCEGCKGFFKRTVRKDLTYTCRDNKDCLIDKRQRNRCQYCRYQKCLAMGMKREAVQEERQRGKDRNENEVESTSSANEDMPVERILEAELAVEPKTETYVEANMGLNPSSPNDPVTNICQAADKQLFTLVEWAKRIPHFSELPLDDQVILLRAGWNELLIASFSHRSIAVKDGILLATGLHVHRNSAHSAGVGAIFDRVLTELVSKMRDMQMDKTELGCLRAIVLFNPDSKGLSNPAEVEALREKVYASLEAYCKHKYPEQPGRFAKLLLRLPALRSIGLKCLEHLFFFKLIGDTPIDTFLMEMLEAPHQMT
Chain of Vitamin D3 receptor (Homo sapiens) (P11473 whole entry, looked up): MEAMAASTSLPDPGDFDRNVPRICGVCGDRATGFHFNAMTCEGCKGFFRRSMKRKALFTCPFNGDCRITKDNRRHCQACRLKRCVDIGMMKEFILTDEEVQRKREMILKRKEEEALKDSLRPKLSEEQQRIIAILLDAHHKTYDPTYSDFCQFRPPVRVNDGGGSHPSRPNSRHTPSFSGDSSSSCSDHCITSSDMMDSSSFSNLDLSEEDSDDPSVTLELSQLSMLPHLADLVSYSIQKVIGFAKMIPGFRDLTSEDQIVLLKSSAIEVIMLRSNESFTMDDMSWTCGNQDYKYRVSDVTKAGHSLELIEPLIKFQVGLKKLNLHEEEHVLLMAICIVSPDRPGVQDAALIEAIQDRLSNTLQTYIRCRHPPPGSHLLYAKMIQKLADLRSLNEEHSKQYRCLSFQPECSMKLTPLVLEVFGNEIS
Chain of Bile acid receptor (Homo sapiens) (Q96RI1 whole entry, looked up): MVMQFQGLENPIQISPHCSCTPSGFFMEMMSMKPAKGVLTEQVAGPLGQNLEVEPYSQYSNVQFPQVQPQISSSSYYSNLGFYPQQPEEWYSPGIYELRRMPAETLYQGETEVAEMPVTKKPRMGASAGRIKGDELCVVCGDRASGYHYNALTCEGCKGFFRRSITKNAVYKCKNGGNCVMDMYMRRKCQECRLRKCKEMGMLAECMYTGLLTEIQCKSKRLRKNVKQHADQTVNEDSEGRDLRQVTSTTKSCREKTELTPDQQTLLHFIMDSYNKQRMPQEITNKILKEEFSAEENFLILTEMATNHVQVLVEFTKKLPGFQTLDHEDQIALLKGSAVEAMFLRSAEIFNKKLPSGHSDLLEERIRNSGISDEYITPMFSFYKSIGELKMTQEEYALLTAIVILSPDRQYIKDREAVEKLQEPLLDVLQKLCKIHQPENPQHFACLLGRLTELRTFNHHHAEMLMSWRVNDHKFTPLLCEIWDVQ

Oc1ccccc1Br
inactive: [1] | [2] | [3] | [4] | [5]

CCS(=O)(=O)c1cccnc1S(=O)(=O)NC(=O)Nc1nc(OC)cc(OC)n1
inactive: [1] | [2] | [3] | [4] | [5]

C=CCC1=C(C)C(OC(=O)C2C(C=C(C)C)C2(C)C)CC1=O (stereo not drawn)
active: [6] 51.9 µM | [7] 46.3 µM | [8] 18.4 µM | [9] 36.8 µM

C[CH2][Hg][N]1C(=O)C2C(C1=O)C1(Cl)C(Cl)=C(Cl)C2(Cl)C1(Cl)Cl (stereo not drawn)
active: [1] 3.66 µM | [2] 2.31 µM | [3] 6.57 µM

CCOc1cc(C(C)(C)C)ccc1C1COC(c2c(F)cccc2F)=N1 (stereo not drawn)
inactive: [9] | [3]
active: [10] 29.7 µM | [11] 33.4 µM | [12] 29.7 µM | [6] 33.4 µM | [8] 23.6 µM

Oc1cccc(-c2ccccc2)c1
inactive: [1] | [2] | [5]

ClC1=C(Cl)[C@]2(Cl)[C@@H]3[C@@H](Cl)[C@@H](Cl)C[C@@H]3[C@@]1(Cl)C2(Cl)Cl
inactive: [1] | [2] | [4] | [5]

NC(=O)CCl
inactive: [1] | [2] | [3] | [5]

COC[C@H](C)N(C(=O)CCl)c1c(C)csc1C
inactive: [1] | [2] | [4] | [5]

CCc1nn(C)c(C(=O)NCc2ccc(C(C)(C)C)cc2)c1Cl
active: [10] 38.9 µM | [11] 43.6 µM | [6] 49 µM | [8] 27.5 µM | [16] 38.9 µM | [1] 21.7 µM | [2] 0.545 µM | [3] 54.9 µM
inactive: [13] | [14] | [15]

CCc1ccccc1C
inactive: [1] | [2] | [3] | [4] | [5]

Clc1ccc(Oc2ccccc2)cc1
inactive: [1] | [2] | [4] | [5]

Nc1c(Oc2ccccc2)cc(O)c2c1C(=O)c1ccccc1C2=O
inactive: [1] | [2] | [3] | [5]

CC(C)C1CCC(Cc2ccc(Cl)cc2)C1(O)Cn1cncn1 (stereo not drawn)
inactive: [14]
active: [10] 54.4 µM | [1] 60.5 µM | [2] 30.3 µM | [3] 48.5 µM

CC(=O)c1ccc(-c2ccccc2)cc1
inactive: [1] | [3] | [4] | [5]

Cn1[nH]nnc1=S
active: [4] 49 µM
inactive: [1] | [2] | [5]

Nc1ccc([N+](=O)[O-])cc1Cl
inactive: [1] | [2] | [4] | [5]

Clc1ccc(-c2ccc(Cl)c(Cl)c2Cl)c(Cl)c1Cl
active: [10] 20.8 µM | [6] 46.6 µM
not listed: [3] | [5] | [9] | [13] | [16]
inactive: all other assays above

Cc1ccc(C(=O)Cl)cc1
inactive: [1] | [2] | [3] | [5]

Oc1ccc(I)cc1
inactive: [1] | [3] | [4] | [5]

Oc1c(Br)c(Br)c(Br)c(Br)c1Br
active: [2] 24.5 µM
inactive: [14] | [1] | [3]

CCOP(=S)(OCC)SCS(=O)(=O)C(C)(C)C
inactive: [1] | [2] | [3] | [5]

CNC(C)Cc1ccc2c(c1)OCO2 (stereo not drawn)
inactive: [6] | [15] | [17] | [16] | [1] | [2]

CCCCOP(=O)(CCCC)OCCCC
inactive: [1] | [3] | [4] | [5]

O=c1c(C2CC(c3ccc(-c4ccc(Br)cc4)cc3)Cc3ccccc32)c(O)sc2ccccc12 (stereo not drawn)
inactive: [7] | [17] | [1] | [4]
active: [2] 2.66 µM

COc1ccc([N+](=O)[O-])cc1O
inactive: [1] | [2] | [3] | [4] | [5]

N#Cc1ccccc1N
inactive: [1] | [2] | [4] | [5]

CCSC(C)CC1CC(=O)C(/C(CC)=N/OC/C=C/Cl)=C(O)C1 (stereo not drawn)
inactive: [1] | [2] | [3] | [4] | [5]

CCOP(=O)(NC(C)C)Oc1ccc(SC)c(C)c1 (stereo not drawn)
inactive: [6] | [7] | [15] | [8] | [1]
active: [2] 9.69 µM
